For 17 compounds, Potency and outcome results are on record in PubChem BioAssay (Tox21).

Molecules are shown by their SMILES. Where “and” joins values, the source holds several entries; their conditions need not be identical. Equal entries are not always repeated. Results filed as inconclusive are left out. The source holds several records for some structures; these can differ, active in one and inactive in another. Calls of active or inactive are those of the source. Unless noted, calls come from the whole dose curve; as a rule, active = well fitted curve in the direction sought with a large enough effect in the repeat runs; inconclusive = weak or mixed curves; inactive = no such curve, though single readings can be large; an effect the other way counts as inactive or inconclusive.

Assay [1] in a line: qHTS assay to identify aromatase inhibitors - cell viability counter screen (AID 743084).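 Note: cells stimulated with testosterone during compound exposure; nearly all actives have a fitted effect of over 55% in size.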 Note: potency is the fitted concentration of half-maximal effect. In general terms: Quantitative high-throughput screening tests each substance at several concentrations.
For assay [2], the target named is Aryl hydrocarbon receptor (Homo sapiens) (UniProt P35869). The assay can be described thus: qHTS assay to identify small molecule that activate the aryl hydrocarbon receptor (AhR) signaling pathway (AID 743085).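 For activation: HG2L7.5c1 human HepG2 liver cells with stably integrated DRE-driven firefly reporter; series mostly up to about 70 µM.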 Note: nearly all actives have a fitted effect of over 15% in size. Note: potency is the fitted concentration of half-maximal effect. The method in brief: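 Compounds were tested in HepG2 hepatocellular carcinoma cells harbouring a stably integrated luciferase gene under control of 20 DREs. Increased reporter signal after 24 h treatment at 37C was taken as AhR activation.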
Chain of Aryl hydrocarbon receptor (Homo sapiens) (P35869 whole entry, looked up): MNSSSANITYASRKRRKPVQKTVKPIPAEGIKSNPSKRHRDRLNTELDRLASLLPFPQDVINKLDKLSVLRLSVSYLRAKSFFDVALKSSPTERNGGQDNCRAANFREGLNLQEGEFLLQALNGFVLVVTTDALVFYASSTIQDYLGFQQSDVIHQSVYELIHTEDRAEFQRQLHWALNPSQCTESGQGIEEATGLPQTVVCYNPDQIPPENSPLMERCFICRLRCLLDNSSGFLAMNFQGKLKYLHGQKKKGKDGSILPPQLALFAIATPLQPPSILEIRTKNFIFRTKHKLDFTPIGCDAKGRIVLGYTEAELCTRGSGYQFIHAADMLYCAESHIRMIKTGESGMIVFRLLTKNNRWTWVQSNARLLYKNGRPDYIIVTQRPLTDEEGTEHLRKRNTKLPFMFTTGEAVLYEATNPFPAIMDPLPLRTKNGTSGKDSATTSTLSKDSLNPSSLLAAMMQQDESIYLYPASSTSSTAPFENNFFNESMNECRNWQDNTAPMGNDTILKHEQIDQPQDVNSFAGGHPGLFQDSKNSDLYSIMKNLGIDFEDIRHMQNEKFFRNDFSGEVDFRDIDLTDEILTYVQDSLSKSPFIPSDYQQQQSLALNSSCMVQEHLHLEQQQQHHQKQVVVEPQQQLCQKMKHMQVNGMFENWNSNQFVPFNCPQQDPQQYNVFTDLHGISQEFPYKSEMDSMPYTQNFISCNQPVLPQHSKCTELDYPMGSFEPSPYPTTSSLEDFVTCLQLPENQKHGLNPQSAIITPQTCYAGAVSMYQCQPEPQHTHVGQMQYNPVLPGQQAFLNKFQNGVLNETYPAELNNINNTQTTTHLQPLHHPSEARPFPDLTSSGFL

Assay [3] can be described thus: qHTS assay to identify small molecule that activate the aryl hydrocarbon receptor (AhR) signaling pathway - cell viability counter screen (AID 743086). Note: nearly all actives have a fitted effect of over 45% in size. Note: potency is the fitted concentration of half-maximal effect. Summed up:
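HepG2-AhR-luc (HG2L7.5c1) cells, 4000/well, were preincubated 5 h at 37C, exposed to compound in qHTS format for 24 hr at 37C, then given CellTiter-Fluor for 30 min; viability was read as fluorescence in the reporter wells.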

Assay [4] deals with Peroxisome proliferator-activated receptor gamma (Homo sapiens) (UniProt P37231). The assay can be described thus: qHTS assay to identify small molecule agonists of the peroxisome proliferator-activated receptor gamma (PPARg) signaling pathway (AID 743094; active = well fitted activation curve with a large enough effect in the signal ratio in the repeat runs, not every such curve was filed as active; the % refers to the signal ratio). The method in brief:
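GeneBLAzer PPARg UAS-bla HEK293H cells carrying a stably integrated beta-lactamase reporter were pre-incubated 5 h at 37C, then exposed to compounds in DMSO for 17 h at 37C; LiveBLAzer B/G FRET substrate was added for 1 h at room temperature and fluorescence read.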

The target is the same in assay [5]. The assay can be described thus: qHTS assay to identify small molecule antagonists of the peroxisome proliferator-activated receptor gamma (PPARg) signaling pathway (AID 743191; calls by dose curve; note: series mostly up to about 63 µM; nearly all actives have a fitted effect of over 30% in size). Summed up: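 GeneBLAzer PPARg UAS-bla HEK293H cells carrying a UAS-driven beta-lactamase reporter were plated at 3000 cells/well, preincubated 5 h at 37C, then given compound for 17 h at 37C; LiveBLAzer B/G FRET substrate was read after 1 h at room temperature.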

Assay [6] can be described thus: qHTS assay to identify small molecule antagonists of the peroxisome proliferator-activated receptor gamma (PPARg) signaling pathway - cell viability counter screen (AID 743194). Note: nearly all actives have a fitted effect of over 55% in size. Summed up:
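PPARg-UAS-bla HEK293H cells were plated, rested 5 h at 37 C, then treated with compounds plus rosiglitazone (50 nM final) for 17 h at 37 C; viability was then read by CellTiter-Glo luminescence after 30 min at room temperature.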

Assay [7] in a line: qHTS assay for small molecule agonists of the antioxidant response element (ARE) signaling pathway - cell viability counter screen (AID 743203; calls by dose curve; note: nearly all actives have a fitted effect of over 55% in size). The method in brief: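 CellSensor ARE-bla HepG2 cells, 2,000 per well, rested 5 hrs at 37C/5% CO2, then exposed to compound in DMSO for 16 hrs; viability read as CellTiter-Glo luminescence after 30 min at room temperature, in the reporter wells.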

Assay [8] in a line: qHTS assay for small molecule activators of the heat shock response signaling pathway - cell viability counter screen (AID 743209). Note: nearly all actives have a fitted effect of over 50% in size. Summed up: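 CellSensor HSE-bla HeLa cells, plated overnight at 37 C/5% CO2, were exposed to compounds in DMSO for 5 h at 37 C. Viability was then read in the same wells by CellTiter-Glo luminescence after 30 min at room temperature.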
Assay [9] can be described thus: qHTS assay for small molecule activators of the heat shock response signaling pathway (AID 743210; active = well fitted activation curve with a large enough effect in the signal ratio in the repeat runs, with a control signal flat, not every such curve was filed as active; the % refers to the signal ratio;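 note: HeLa cells with beta-lactamase reporter driven by heat shock elements; series mostly up to about 63 µM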). The method in brief:
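Reporter gene assay: HeLa cells stably bearing an HSE-bla construct, compound treatment 5 h at 37 C, LiveBLAzer substrate 2.5 h at RT, fluorescence intensity.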

Assay [10] is described as follows: qHTS assay for small molecule agonists of the antioxidant response element (ARE) signaling pathway (AID 743202; active = well fitted activation curve with a large enough effect in the signal ratio in the repeat runs, not every such curve was filed as active; the % refers to the signal ratio). Summed up: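 Compounds delivered in DMSO to ARE-bla HepG2 cells (2,000 cells/well, pre-incubated 5 h) and left 16 h at 37 C. LiveBLAzer B/G FRET substrate then added for 2 h at RT before fluorescence reading.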

Chain of Peroxisome proliferator-activated receptor gamma (Homo sapiens) (P37231 whole entry, looked up): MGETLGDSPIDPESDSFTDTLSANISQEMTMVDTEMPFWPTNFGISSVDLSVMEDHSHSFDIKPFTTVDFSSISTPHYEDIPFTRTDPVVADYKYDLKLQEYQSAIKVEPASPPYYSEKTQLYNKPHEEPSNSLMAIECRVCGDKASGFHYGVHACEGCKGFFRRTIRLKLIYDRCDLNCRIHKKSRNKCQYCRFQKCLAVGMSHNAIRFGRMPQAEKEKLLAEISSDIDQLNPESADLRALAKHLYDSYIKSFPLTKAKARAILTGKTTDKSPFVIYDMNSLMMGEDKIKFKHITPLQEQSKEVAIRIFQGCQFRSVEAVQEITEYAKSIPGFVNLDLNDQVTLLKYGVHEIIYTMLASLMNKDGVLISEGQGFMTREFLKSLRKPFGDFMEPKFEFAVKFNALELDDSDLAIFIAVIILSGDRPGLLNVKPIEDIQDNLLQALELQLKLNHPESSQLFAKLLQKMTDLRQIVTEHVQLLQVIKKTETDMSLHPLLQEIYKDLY

For the compound `CC(C)(C)C(O)/C=C/c1ccc2c(c1)OCO2` (stereo unspecified), the Potency entry in [1], in assay [3], in assay [5], in [6], in assay [7] and in [8] was “inactive” in each case. The Potency result in [9] was “inactive”. Besides, the Potency in [2] is 11.9 µM (active). Moreover, the compound was classed as inactive in assay [4].
Regarding `CNCc1ccc(NC(=O)c2c[nH]c3c2C(=O)CCC3)cc1`, the Potency entry in [1], in assay [3], in assay [5], in assay [6], in assay [7] and in assay [8] was “inactive” throughout. The Potency result in [9] is “inactive”. The Potency in assay [2] is 1.54 µM (active). Also, in assay [4], the compound was classed as inactive.
For `CC(=O)OCC(C)C`, the Potency entry in [1], in [2], in assay [3], in assay [5], in [6] and in assay [7] was “inactive” each time. In addition, the Potency result in assay [8] and in [9] was “inactive” throughout. Further, in assay [4], the outcome was inactive.
For `COC(=O)c1sccc1S(N)(=O)=O`, the Potency entry in assay [1], in [2], in assay [3], in [5], in assay [6] and in assay [8] was “inactive” throughout. In addition, the Potency entry in assay [9] is “inactive”. The compound was classed as inactive in [4].
As to `Cc1c(C2(c3cc(Br)c(O)c(Br)c3C)OS(=O)(=O)c3ccccc32)cc(Br)c(O)c1Br`, the Potency in assay [1] is 18.8 µM (active); in assay [3], 10.5 µM (active). Moreover, the Potency entry in assay [2], in [5], in assay [6], in assay [8] and in assay [9] was “inactive” each time. For the same compound, the result in assay [4] was inactive.
In the case of `Cc1ccc(N(CC2=NCCN2)c2cccc(O)c2)cc1`, the Potency result in [1], in assay [2], in assay [3], in assay [5], in assay [6] and in assay [7] was “inactive” in each case. Further, the Potency entry in [8] and in [9] was “inactive” throughout. Moreover, the result in assay [4] was inactive.
On to `CC(C)COC(=O)c1ccc(O)cc1`, for which the Potency entry in assay [1], in assay [2], in assay [3], in assay [5], in [6] and in assay [7] was “inactive” each time. Further, the Potency result in [8] and in [9] was “inactive” in each case. Moreover, the compound was classed as inactive in assay [4].
As for `COc1ccc(C)cc1`, the Potency entry in assay [1], in [2], in assay [3], in assay [5], in [6] and in [8] was “inactive” throughout. In addition, the compound was called inactive in assay [4].
On to `NC(=O)CCCCC(N)=O`, for which the Potency entry in [1], in assay [2], in assay [3], in [5], in assay [6] and in [7] was “inactive” each time. The Potency result in [8] and in assay [9] was “inactive” each time. For the same compound, in assay [4], the outcome was inactive.
`C=CC(=O)NC(C)C`: the Potency result in assay [1], in assay [2], in assay [3], in [5], in assay [6] and in [7] was “inactive” each time. The Potency result in assay [8] and in assay [9] was “inactive” in each case. Also, the outcome in [4] was inactive.
On to `O=NN(CCCl)C(=O)NCCCl`, for which the Potency result in assay [1], in assay [2], in assay [3], in [5], in assay [7] and in assay [8] was “inactive” in each case. Also, the Potency entry in [9] was “inactive”. Besides, the compound was classed as inactive in assay [4].
For the compound `CC(O)Cn1cnc2c1c(=O)n(C)c(=O)n2C` (stereo unspecified), the Potency result in assay [1], in assay [2], in assay [3], in assay [6], in [10] and in [7] was “inactive” each time. For the same compound, the Potency entry in assay [8] and in assay [9] was “inactive” in each case. In addition, the outcome in assay [4] was inactive.
For `CC(C)OC(=O)c1ccccc1C(=O)OC(C)C`, the Potency entry in [1], in assay [2], in assay [3], in [6], in assay [10] and in assay [7] was “inactive” throughout. In addition, the Potency entry in assay [8] and in [9] was “inactive” in each case. Moreover, in assay [4], the result was inactive.
As to `ClC1=C(Cl)C1(Cl)Cl`, the Potency entry in [1], in assay [2], in assay [3], in [6], in assay [7] and in assay [8] was “inactive” throughout. The Potency entry in assay [9] is “inactive”. The result in assay [4] was inactive.
`CC1CCCO1` (stereo unspecified): the Potency result in [1], in assay [2], in assay [3], in assay [6], in [7] and in assay [8] was “inactive” each time. For the same compound, the Potency entry in assay [9] was “inactive”. Moreover, in assay [4], the compound was called inactive.
With `CC[C@H]1OC(=O)[C@H](C)[C@@H](O[C@H]2C[C@@](C)(OC)[C@@H](O)[C@H](C)O2)[C@H](C)[C@@H](O[C@@H]2O[C@H](C)C[C@H](N(C)C)[C@H]2O)[C@](C)(O)C[C@@H](C)/C(=N\OCOCCOC)[C@H](C)[C@@H](O)[C@]1(C)O`, the Potency entry in assay [1] is “inactive and 10.2 µM (active)”. In addition, the Potency result in assay [2], in assay [3], in assay [6], in assay [7] and in assay [8] was “inactive” throughout. For the same compound, the call in assay [4] was inactive.
With `CCCCCCCCCCCCCOS(=O)(=O)O`, the Potency result in assay [1], in [2], in [3], in [6] and in assay [8] was “inactive” in each case. The compound was called inactive in [4].
